Data taken from PubChem BioAssay (EPA / NIEHS).
“And” between values parts separate entries of the source, which are not always exact repeats. Equal values may be shown once. The source made the active and inactive calls. Rule for the calls: active = hit-call score of the fitted dose curve at least 0.9, where 1 is the maximum; inactive = score below 0.9.

Read-out: Interferon-gamma inducible Protein 10 (IP10), CXCL10 (gene 3627)
Experiment: BSK_KF3CT_IP10: BioMAP Diversity Plus: KF3CT Assay for Interferon-gamma inducible Protein 10 (IP10) Biomarker Activity (AID 2283068)
Conditions: primary human keratinocytes with fibroblasts; actives raise or lower the signal
Description: BSK_KF3CT is a cell-based, multiplexed-readout assay that uses keratinocytes and foreskin fibroblasts, a human skin primary cell co-culture, with measurements taken at 24 hours after chemical dosing in a 96-well plate.BSK_KF3CT_IP10 is an assay component measured in the BSK_KF3CT assay. It measures IP-10 antibody related to regulation of gene expression using ELISA technology.Data from the assay component BSK_KF3CT_IP10 was analyzed into 1 assay endpoint. This assay endpoint, BSK_KF3CT_IP10, was analyzed with bidirectional fitting relative to DMSO as the negative control and baseline of activity. Using a type of binding reporter, gain or loss-of-signal activity can be used to understand changes in the signaling as they relate to the gene CXCL10. Furthermore, this assay endpoint can be referred to as a primary readout, because this assay has produced multiple assay endpoints where this one serves a signaling function. To generalize the intended target to other relatable targets, this assay endpoint is annotated to the cytokine intended target family, where the subfamily is chemotactic factor.
The levels of cell surface (or secreted, indicated by the prefix "s") biomarker endpoints were measured by ELISA. Overt cytotoxicity to cells in confluent adherent cultures (all systems other than the BT system) was assessed by measuring total protein levels using sulforhodamine B (SRB) staining in parallel cultures at the time of biomarker measurements, indicated as SRB endpoints. For proliferation assays for adherent cell types, individual cell types are cultured at sub-confluence and relative cell numbers quantified by SRB staining at time points optimized for each system (48 h: 3C and CASM3C systems; 72 h: BT and HDF3CGF systems; 96 h: SAg system). SRB was performed by staining cells with 0.1% SRB after fixation with 10% TCA and reading wells at 560 nm.Viability and proliferation of PBMC (T cells) was quantified by Alamar Blue reduction for the SAg and BT systems. For PBMC viability (referred to as PBMC Cytotoxicity within the assay endpoint names), cells were plated (75,000/well in a 96-well plate) and then chemical samples added for 1 h before addition of activators, SEB and TSST-1 (20 ng/mL final concentration each). Cells were incubated for 90 h. Then, Alamar Blue (20 uL/well) (Invitrogen, Cat DAL1100) was added for 6 h, and the plates were read with a fluorescence microplate reader at 546/580 nm (excitation/emission). For PBMC proliferation, cells were plated and activated as above but incubated for only 16 h prior to addition of Alamar Blue. Plates were read after 6 h.

Structure (SMILES) | outcome | AC50
CCCCC=O | inactive | 
O=P(O)(O)CCC(F)(F)C(F)(F)C(F)(F)C(F)(F)C(F)(F)C(F)(F)F | inactive | 
CCCCCCCCCCCCCCCCCC[N+](C)(C)Cc1ccccc1 |  | 2.54 µM (active)
C=COC(=O)C(C)(C)CCCCCC |  | 34.7 µM (active)
CN(CCO)S(=O)(=O)C(F)(F)C(F)(F)C(F)(F)C(F)(F)C(F)(F)C(F)(F)C(F)(F)C(F)(F)F | inactive | 
CC1=NN(c2ccccc2)C(=O)C1 | inactive | 
CCCCCc1ccc(O)cc1 |  | 29.2 µM (active)
COC1=CC(=O)C[C@@H](C)[C@]12Oc1c(Cl)c(OC)cc(OC)c1C2=O | inactive | 
O=C(O)CCC(F)(F)C(F)(F)C(F)(F)C(F)(F)C(F)(F)F | inactive | 
O=C(NO)c1ccccc1 | inactive | 
COc1cccc(O)c1 | inactive | 
Oc1c(Cl)cc(Cl)cc1Sc1cc(Cl)cc(Cl)c1O |  | 2.75 µM (active) and 2.98 µM (active)
CS(=O)(=O)c1ccc([C@@H](CC2CCCC2)C(=O)Nc2cnccn2)cc1Cl | inactive | 
O=C(c1ccccc1)c1ccccc1 | inactive | 
O=C(NCc1ncc(C(F)(F)F)cc1Cl)c1c(Cl)cccc1Cl | inactive | 
CCOC(=O)CN[C@@H](C(=O)N1CC[C@H]1C(=O)NCc1ccc(/C(N)=N/O)cc1)C1CCCCC1 | inactive | 
Clc1ccc(Nc2nnc(Cc3ccncc3)c3ccccc23)cc1 | inactive | 
CC(C)(C)c1ccc(O)c(O)c1 |  | 33.8 µM (active)
COCN(COC)c1nc(N(COC)COC)nc(N(COC)COC)n1 | inactive | 
C[C@]12CC[C@@H]3c4ccc(O)cc4CC[C@H]3[C@@H]1C[C@@H](O)[C@@H]2O | inactive | 

Structure (SMILES) | outcome | AC50
O=C1OC2(c3ccccc31)c1cc(I)c(O)c(I)c1Oc1c2cc(I)c(O)c1I |  | 18.4 µM (active)
CCCCCCCCCCCCCCC | inactive | 
OCCN1CN(CCO)CN(CCO)C1 | inactive | 
CC(=O)Nc1ccc(O)cc1 | inactive | 
CN(C)CCOC(c1ccccc1)c1ccccc1 | inactive | 
Oc1cc2ccccc2cc1O | inactive | 
O=C(O)CCC(F)(F)C(F)(F)C(F)(F)C(F)(F)C(F)(F)C(F)(F)F | inactive | 
O=C(CCCN1CCC(O)(c2ccc(Cl)cc2)CC1)c1ccc(F)cc1 | inactive | 
CCCCC(CC)C(=O)OCCOCCOCCOCCOC(=O)C(CC)CCCC (stereo not given) | inactive | 
NC(=NCCCCCCN=C(N)/N=C(\N)Nc1ccc(Cl)cc1)/N=C(\N)Nc1ccc(Cl)cc1 |  | 6.16 µM (active)
CC[N+](CC)(CC)Cc1ccccc1 | inactive | 
CN(Cc1cnc2nc(N)nc(N)c2n1)c1ccc(C(=O)N[C@@H](CCC(=O)O)C(=O)O)cc1 | inactive | 
O=C1NS(=O)(=O)c2ccccc21 | inactive | 
O=C(CC(=O)C(F)(F)C(F)(F)C(F)(F)F)c1cccs1 | inactive | 
OCC(F)(F)C(F)(F)C(F)(F)C(F)(F)C(F)(F)C(F)(F)C(F)(F)C(F)(F)C(F)(F)C(F)(F)C(F)(F)F | inactive | 
O=S(=O)(O)C(F)(F)C(F)(F)C(F)(F)C(F)(F)C(F)(F)C(F)(F)C(F)(F)C(F)(F)C(F)(F)C(F)(F)F | inactive | 
N=C(N)c1ccc(OCCCCCOc2ccc(C(=N)N)cc2)cc1 | inactive | 
O=P(O)(O)CCC(F)(F)C(F)(F)C(F)(F)C(F)(F)C(F)(F)C(F)(F)C(F)(F)C(F)(F)F | inactive | 
CCCCC(CC)C(=O)O (stereo not given) | inactive | 
CN(C)c1ccc(C(=C2C=CC(=[N+](C)C)C=C2)c2ccccc2)cc1 |  | 0.39 µM (active)
